From PMC11006913 come the findings set out here.

Holding throughout (test): PBM; 200 nM protein, PBS
What all share (conditions): dsDNA, one strand shown

The target in test [1] is HOXD13 (Homo sapiens, UniProt P35453 263-343, T313R).
Test [2] addresses HOXD13 (Homo sapiens, UniProt P35453 263-343).
Test [3] deals with HOXD13 (Homo sapiens, UniProt P35453 263-343, T313A).
In test [4] the target is CRX (Homo sapiens, UniProt O43186 26-111, R41L).
Test [5] addresses ALX3 (Homo sapiens, UniProt O95076 139-225, N203S).
Test [6] deals with T1, NKX2-6 (Homo sapiens, UniProt A6NCS4 118-204).
T1 sequence: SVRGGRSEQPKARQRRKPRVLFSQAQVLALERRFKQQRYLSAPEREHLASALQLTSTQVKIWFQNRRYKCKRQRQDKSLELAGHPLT

Test [7] has as its target T2, NKX2-6 (Homo sapiens, UniProt A6NCS4 118-204, F151L).
T2 sequence: T1 sequence with F34L

In test [8] the target is VAX1 (Homo sapiens, UniProt Q5SQQ9 86-172).
For test [9], the target named is VAX1 (Homo sapiens, UniProt Q5SQQ9 86-172, T142I).
Test [10] concerns the target VAX1 (Homo sapiens, UniProt Q5SQQ9 86-172, K157R).
The target of test [11] is PITX2 (Homo sapiens, UniProt Q99697 72-157).

Numbering of substitutions follows the chain as printed.

Chain of HOXD13 (Homo sapiens, UniProt P35453 263-343, T313A) (P35453 263-343 T313A): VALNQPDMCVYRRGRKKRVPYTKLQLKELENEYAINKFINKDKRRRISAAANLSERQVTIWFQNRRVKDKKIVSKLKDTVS
Chain of HOXD13 (Homo sapiens, UniProt P35453 263-343) (P35453 263-343): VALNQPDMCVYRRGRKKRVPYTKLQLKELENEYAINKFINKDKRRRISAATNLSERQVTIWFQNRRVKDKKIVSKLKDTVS
Chain of HOXD13 (Homo sapiens, UniProt P35453 263-343, T313R) (P35453 263-343 T313R): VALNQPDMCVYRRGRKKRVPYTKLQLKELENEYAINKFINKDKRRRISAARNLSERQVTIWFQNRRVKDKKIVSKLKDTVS
Chain of VAX1 (Homo sapiens, UniProt Q5SQQ9 86-172, T142I) (Q5SQQ9 86-172 T142I): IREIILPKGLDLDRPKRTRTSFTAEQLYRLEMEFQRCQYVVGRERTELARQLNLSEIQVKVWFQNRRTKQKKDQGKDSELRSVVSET
Chain of VAX1 (Homo sapiens, UniProt Q5SQQ9 86-172) (Q5SQQ9 86-172): as the sequence (Q5SQQ9 86-172 T142I) above, with I57T counted along it
Chain of VAX1 (Homo sapiens, UniProt Q5SQQ9 86-172, K157R) (Q5SQQ9 86-172 K157R): as the sequence (Q5SQQ9 86-172 T142I) above, with I57T, K72R counted along it
Chain of CRX (O43186 26-111 R41L): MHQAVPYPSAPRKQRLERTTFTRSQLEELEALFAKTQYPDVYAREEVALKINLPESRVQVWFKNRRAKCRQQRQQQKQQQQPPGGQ
Chain of ALX3 (O95076 139-225 N203S): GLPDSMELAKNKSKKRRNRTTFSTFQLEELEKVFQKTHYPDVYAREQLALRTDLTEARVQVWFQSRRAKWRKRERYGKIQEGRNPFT

Consider GCCGGTGA, for which the binding signal in test [1] is 9.57 upbm affinity estimate (log intensity, higher = more binding, comparable within an allelic series); in test [2], 9.7 upbm affinity estimate (log intensity, higher = more binding, comparable within an allelic series); in test [3] it was 9.88 upbm affinity estimate (log intensity, higher = more binding, comparable within an allelic series).
As for CAGGCGAC, the binding signal in [1] is 9.59 upbm affinity estimate (log intensity, higher = more binding, comparable within an allelic series); in [2], 9.52 upbm affinity estimate (log intensity, higher = more binding, comparable within an allelic series); in [3] it was 9.66 upbm affinity estimate (log intensity, higher = more binding, comparable within an allelic series).
Consider CAGTGGGG, for which the binding signal is 9.47 upbm affinity estimate (log intensity, higher = more binding, comparable within an allelic series) in [1]; 9.55 upbm affinity estimate (log intensity, higher = more binding, comparable within an allelic series) in test [2]; 9.72 upbm affinity estimate (log intensity, higher = more binding, comparable within an allelic series) in test [3].
Regarding CCGGCCGC, the binding signal in [1] is 9.39 upbm affinity estimate (log intensity, higher = more binding, comparable within an allelic series); in [2], 9.4 upbm affinity estimate (log intensity, higher = more binding, comparable within an allelic series); in test [3], 9.32 upbm affinity estimate (log intensity, higher = more binding, comparable within an allelic series).
Regarding CTGGCCCC, the binding signal was 9.44 upbm affinity estimate (log intensity, higher = more binding, comparable within an allelic series) in test [1]; 9.38 upbm affinity estimate (log intensity, higher = more binding, comparable within an allelic series) in test [2]; 9.45 upbm affinity estimate (log intensity, higher = more binding, comparable within an allelic series) in [3].
With CCTATAAA, the binding signal is 11.1 upbm affinity estimate (log intensity, higher = more binding, comparable within an allelic series) in test [1]; 12.3 upbm affinity estimate (log intensity, higher = more binding, comparable within an allelic series) in [2]; 12.1 upbm affinity estimate (log intensity, higher = more binding, comparable within an allelic series) in test [3].
CCTCATAA: the binding signal in [1] is 10.6 upbm affinity estimate (log intensity, higher = more binding, comparable within an allelic series); in test [2], 11.8 upbm affinity estimate (log intensity, higher = more binding, comparable within an allelic series); in test [3], 11.6 upbm affinity estimate (log intensity, higher = more binding, comparable within an allelic series).
As to CGCAGCCC, the binding signal was 9.49 upbm affinity estimate (log intensity, higher = more binding, comparable within an allelic series) in test [1]; 9.55 upbm affinity estimate (log intensity, higher = more binding, comparable within an allelic series) in test [2]; 9.57 upbm affinity estimate (log intensity, higher = more binding, comparable within an allelic series) in test [3].
Consider CCCCTCGC, for which the binding signal in [1] was 9.62 upbm affinity estimate (log intensity, higher = more binding, comparable within an allelic series); in [2] it was 9.63 upbm affinity estimate (log intensity, higher = more binding, comparable within an allelic series); in [3], 9.67 upbm affinity estimate (log intensity, higher = more binding, comparable within an allelic series).
On to ATTTACAA, for which the binding signal in [1] is 10.7 upbm affinity estimate (log intensity, higher = more binding, comparable within an allelic series); in test [2], 11.8 upbm affinity estimate (log intensity, higher = more binding, comparable within an allelic series); in [3], 11.6 upbm affinity estimate (log intensity, higher = more binding, comparable within an allelic series).
In the case of GGCCCACC, the binding signal was 9.47 upbm affinity estimate (log intensity, higher = more binding, comparable within an allelic series) in test [1]; 9.38 upbm affinity estimate (log intensity, higher = more binding, comparable within an allelic series) in test [2]; 9.5 upbm affinity estimate (log intensity, higher = more binding, comparable within an allelic series) in [3].
With CGCCCCCA, the binding signal in test [1] was 9.33 upbm affinity estimate (log intensity, higher = more binding, comparable within an allelic series); in test [2], 9.3 upbm affinity estimate (log intensity, higher = more binding, comparable within an allelic series); in test [3], 9.5 upbm affinity estimate (log intensity, higher = more binding, comparable within an allelic series).
GTTATTAA: the binding signal in [4] was 10.4 upbm affinity estimate (log intensity, higher = more binding, comparable within an allelic series); in test [5], 8.66 upbm affinity estimate (log intensity, higher = more binding, comparable within an allelic series).
As to ACGGCCAG, the binding signal is 9.26 upbm affinity estimate (log intensity, higher = more binding, comparable within an allelic series) in test [6] and 9.26 upbm affinity estimate (log intensity, higher = more binding, comparable within an allelic series) in test [7].
With CGCTCGGC, the binding signal in test [6] was 9.08 upbm affinity estimate (log intensity, higher = more binding, comparable within an allelic series); in test [8], 6.93 upbm affinity estimate (log intensity, higher = more binding, comparable within an allelic series); in test [7] it was 9.38 upbm affinity estimate (log intensity, higher = more binding, comparable within an allelic series); in test [9], 6.99 upbm affinity estimate (log intensity, higher = more binding, comparable within an allelic series); in [10], 6.71 upbm affinity estimate (log intensity, higher = more binding, comparable within an allelic series).
For the sequence CGGGACGC, the binding signal is 9.53 upbm affinity estimate (log intensity, higher = more binding, comparable within an allelic series) in [6] and 9.25 upbm affinity estimate (log intensity, higher = more binding, comparable within an allelic series) in [7].
Regarding AGCTGCAG, the binding signal was 9.32 upbm affinity estimate (log intensity, higher = more binding, comparable within an allelic series) in [6] and 9.44 upbm affinity estimate (log intensity, higher = more binding, comparable within an allelic series) in test [7].
With CGCTTAAG, the binding signal in [6] is 12.2 upbm affinity estimate (log intensity, higher = more binding, comparable within an allelic series); in [8] it was 9.23 upbm affinity estimate (log intensity, higher = more binding, comparable within an allelic series); in test [7] it was 9.9 upbm affinity estimate (log intensity, higher = more binding, comparable within an allelic series); in test [9], 8.86 upbm affinity estimate (log intensity, higher = more binding, comparable within an allelic series); in test [10] it was 9.02 upbm affinity estimate (log intensity, higher = more binding, comparable within an allelic series).
CTGTGGCC: the binding signal in [6] is 9.24 upbm affinity estimate (log intensity, higher = more binding, comparable within an allelic series); in test [11] it was 7.86 upbm affinity estimate (log intensity, higher = more binding, comparable within an allelic series); in test [7], 9.38 upbm affinity estimate (log intensity, higher = more binding, comparable within an allelic series).
As to ATGCCCTG, the binding signal is 9.6 upbm affinity estimate (log intensity, higher = more binding, comparable within an allelic series) in [6] and 9.34 upbm affinity estimate (log intensity, higher = more binding, comparable within an allelic series) in test [7].
With CCAGAATC, the binding signal was 9.71 upbm affinity estimate (log intensity, higher = more binding, comparable within an allelic series) in test [6] and 9.51 upbm affinity estimate (log intensity, higher = more binding, comparable within an allelic series) in test [7].
As for CACACGGA, the binding signal is 9.29 upbm affinity estimate (log intensity, higher = more binding, comparable within an allelic series) in test [6] and 9.43 upbm affinity estimate (log intensity, higher = more binding, comparable within an allelic series) in test [7].
Turning to CGTCCGTA, the binding signal in test [6] is 9.42 upbm affinity estimate (log intensity, higher = more binding, comparable within an allelic series); in test [7], 9.44 upbm affinity estimate (log intensity, higher = more binding, comparable within an allelic series).
For CGGGGGCC, the binding signal is 9.04 upbm affinity estimate (log intensity, higher = more binding, comparable within an allelic series) in test [6] and 9.04 upbm affinity estimate (log intensity, higher = more binding, comparable within an allelic series) in [7].
Consider CGGGATCC, for which the binding signal in test [6] is 9.34 upbm affinity estimate (log intensity, higher = more binding, comparable within an allelic series); in [7], 9.34 upbm affinity estimate (log intensity, higher = more binding, comparable within an allelic series).
With CGCGGTCA, the binding signal in test [6] was 9.54 upbm affinity estimate (log intensity, higher = more binding, comparable within an allelic series); in [7] it was 9.33 upbm affinity estimate (log intensity, higher = more binding, comparable within an allelic series).
Take CAGTCTGC: the binding signal in [6] was 9.37 upbm affinity estimate (log intensity, higher = more binding, comparable within an allelic series); in test [7], 9.38 upbm affinity estimate (log intensity, higher = more binding, comparable within an allelic series).
Turning to GCAGTCCC, the binding signal in [6] is 9.36 upbm affinity estimate (log intensity, higher = more binding, comparable within an allelic series); in test [7], 9.32 upbm affinity estimate (log intensity, higher = more binding, comparable within an allelic series).
On to AGTGCCAC, for which the binding signal in test [6] is 11.6 upbm affinity estimate (log intensity, higher = more binding, comparable within an allelic series); in [7], 9.9 upbm affinity estimate (log intensity, higher = more binding, comparable within an allelic series).
As for CACCGCGC, the binding signal in test [6] is 8.99 upbm affinity estimate (log intensity, higher = more binding, comparable within an allelic series); in [7] it was 9.25 upbm affinity estimate (log intensity, higher = more binding, comparable within an allelic series).
